Results on seven compounds are retold here after ChEMBL document CHEMBL1961873, “Compounds: GSK PKIS; Assays: Nanosyn kinase panel” (2012).

Experiment [1] has as its target T1, Tyrosine-protein kinase receptor TYRO3 (Homo sapiens) (UniProt Q06418).
T1 sequence (whole entry): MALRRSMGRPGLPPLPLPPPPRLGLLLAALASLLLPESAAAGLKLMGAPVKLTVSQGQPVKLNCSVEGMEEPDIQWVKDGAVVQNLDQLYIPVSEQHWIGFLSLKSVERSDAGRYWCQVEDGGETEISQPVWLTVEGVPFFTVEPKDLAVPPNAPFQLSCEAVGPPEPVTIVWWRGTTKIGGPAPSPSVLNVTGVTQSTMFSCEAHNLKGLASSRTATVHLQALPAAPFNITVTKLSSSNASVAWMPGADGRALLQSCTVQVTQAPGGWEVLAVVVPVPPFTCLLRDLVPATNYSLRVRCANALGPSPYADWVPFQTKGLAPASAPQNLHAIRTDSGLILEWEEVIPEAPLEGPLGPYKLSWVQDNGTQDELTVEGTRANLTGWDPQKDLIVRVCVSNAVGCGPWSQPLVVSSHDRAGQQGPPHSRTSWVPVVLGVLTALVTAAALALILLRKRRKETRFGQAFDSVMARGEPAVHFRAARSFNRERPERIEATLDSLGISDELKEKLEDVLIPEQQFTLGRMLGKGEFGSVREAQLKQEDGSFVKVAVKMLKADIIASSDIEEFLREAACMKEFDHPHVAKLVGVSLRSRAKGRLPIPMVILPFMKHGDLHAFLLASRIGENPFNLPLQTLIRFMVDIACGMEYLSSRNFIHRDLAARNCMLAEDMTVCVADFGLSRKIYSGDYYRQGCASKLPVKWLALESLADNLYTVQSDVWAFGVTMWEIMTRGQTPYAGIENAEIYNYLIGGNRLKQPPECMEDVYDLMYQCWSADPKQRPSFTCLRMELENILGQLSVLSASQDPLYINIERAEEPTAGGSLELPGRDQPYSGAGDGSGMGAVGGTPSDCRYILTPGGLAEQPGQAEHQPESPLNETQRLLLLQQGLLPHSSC
Particulars: at 1 µM.

In experiment [2] the target is Tyrosine-protein kinase Yes (Homo sapiens) (UniProt P07947). Particulars: at 0.1 µM.
For experiment [3] the target is unchanged. Particulars: at 1 µM.
For experiment [4], the target named is T2, Tyrosine-protein kinase ZAP-70 (Homo sapiens) (UniProt P43403).
T2 sequence (whole entry): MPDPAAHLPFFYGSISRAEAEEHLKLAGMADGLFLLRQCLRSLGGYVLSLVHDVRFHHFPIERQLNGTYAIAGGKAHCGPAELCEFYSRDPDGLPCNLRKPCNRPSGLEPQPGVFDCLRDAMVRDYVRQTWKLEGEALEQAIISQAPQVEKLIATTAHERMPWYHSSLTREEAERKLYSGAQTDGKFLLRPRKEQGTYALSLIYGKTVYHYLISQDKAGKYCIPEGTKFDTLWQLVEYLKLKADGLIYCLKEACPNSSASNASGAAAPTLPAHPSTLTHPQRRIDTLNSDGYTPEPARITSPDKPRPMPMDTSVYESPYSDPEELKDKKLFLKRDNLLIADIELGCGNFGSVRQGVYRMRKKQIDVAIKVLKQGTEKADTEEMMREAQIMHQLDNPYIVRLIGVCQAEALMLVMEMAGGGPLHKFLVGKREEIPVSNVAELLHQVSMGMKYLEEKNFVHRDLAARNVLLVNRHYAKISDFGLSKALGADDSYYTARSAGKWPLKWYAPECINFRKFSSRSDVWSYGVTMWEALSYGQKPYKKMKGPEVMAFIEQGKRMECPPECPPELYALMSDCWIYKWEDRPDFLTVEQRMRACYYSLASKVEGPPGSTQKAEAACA
To be noted: at 0.1 µM.

Experiment [5] has as its target T2, Tyrosine-protein kinase ZAP-70 (Homo sapiens). Particulars: at 1 µM.
The target of experiment [6] is Serine/threonine-protein kinase B-raf (Homo sapiens) (UniProt P15056). To be noted: at 0.1 µM.
For experiment [7] the target is unchanged. To be noted: at 1 µM.
The subject of experiment [8] is Serine/threonine-protein kinase B-raf (Homo sapiens), P15056 [V600E]. Particulars: at 0.1 µM.
The test system is the same in experiment [9]. To be noted: at 1 µM.
Experiment [10] has as its target RAF proto-oncogene serine/threonine-protein kinase (Homo sapiens) (UniProt P04049). Particulars: at 0.1 µM.
For experiment [11] the target is unchanged. Particulars: at 1 µM.
In experiment [12] the target is T3, Interleukin-1 receptor-associated kinase 4 (Homo sapiens) (UniProt Q9NWZ3).
T3 sequence (whole entry): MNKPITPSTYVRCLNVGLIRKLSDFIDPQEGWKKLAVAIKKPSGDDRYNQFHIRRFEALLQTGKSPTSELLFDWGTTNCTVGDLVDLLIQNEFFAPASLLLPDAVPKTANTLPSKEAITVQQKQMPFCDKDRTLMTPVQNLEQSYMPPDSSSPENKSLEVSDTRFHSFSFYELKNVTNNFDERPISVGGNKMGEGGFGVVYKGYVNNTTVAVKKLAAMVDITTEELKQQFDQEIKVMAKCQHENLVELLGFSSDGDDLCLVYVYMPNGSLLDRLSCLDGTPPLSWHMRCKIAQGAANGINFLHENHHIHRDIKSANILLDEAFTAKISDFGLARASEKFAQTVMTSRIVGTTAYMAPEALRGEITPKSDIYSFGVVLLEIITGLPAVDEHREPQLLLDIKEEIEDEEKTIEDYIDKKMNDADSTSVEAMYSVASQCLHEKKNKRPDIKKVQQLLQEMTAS
To be noted: at 0.1 µM.

Experiment [13] has as its target T3, Interleukin-1 receptor-associated kinase 4 (Homo sapiens). Particulars: at 1 µM.
For experiment [14], the target named is Leucine-rich repeat serine/threonine-protein kinase 2 (Homo sapiens) (UniProt Q5S007). Particulars: at 0.1 µM.
For experiment [15] the target is unchanged. To be noted: at 1 µM.
Experiment [16] has as its system Leucine-rich repeat serine/threonine-protein kinase 2 (Homo sapiens), Q5S007 [G2019S]. Particulars: at 0.1 µM.
For experiment [17] the test system is unchanged. To be noted: at 1 µM.

Sequence of RAF proto-oncogene serine/threonine-protein kinase (Homo sapiens) (P04049 whole entry): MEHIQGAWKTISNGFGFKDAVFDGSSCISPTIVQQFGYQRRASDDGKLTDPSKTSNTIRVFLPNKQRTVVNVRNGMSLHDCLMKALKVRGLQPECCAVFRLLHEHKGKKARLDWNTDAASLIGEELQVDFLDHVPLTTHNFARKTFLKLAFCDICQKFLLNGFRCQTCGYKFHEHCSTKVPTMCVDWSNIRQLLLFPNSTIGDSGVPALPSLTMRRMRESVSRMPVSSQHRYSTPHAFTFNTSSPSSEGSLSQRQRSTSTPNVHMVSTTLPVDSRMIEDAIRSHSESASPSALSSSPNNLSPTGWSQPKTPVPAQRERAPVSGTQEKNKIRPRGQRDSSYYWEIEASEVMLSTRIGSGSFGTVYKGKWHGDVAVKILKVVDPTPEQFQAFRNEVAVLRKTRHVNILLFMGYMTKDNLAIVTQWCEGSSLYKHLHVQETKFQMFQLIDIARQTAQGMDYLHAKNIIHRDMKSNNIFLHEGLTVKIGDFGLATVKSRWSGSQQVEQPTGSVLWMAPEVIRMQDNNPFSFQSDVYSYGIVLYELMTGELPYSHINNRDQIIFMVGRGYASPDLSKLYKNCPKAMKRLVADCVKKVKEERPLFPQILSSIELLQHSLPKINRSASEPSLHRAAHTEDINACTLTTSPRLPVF
Sequence of Leucine-rich repeat serine/threonine-protein kinase 2 (Homo sapiens), Q5S007 [G2019S] (Q5S007 whole entry G2019S): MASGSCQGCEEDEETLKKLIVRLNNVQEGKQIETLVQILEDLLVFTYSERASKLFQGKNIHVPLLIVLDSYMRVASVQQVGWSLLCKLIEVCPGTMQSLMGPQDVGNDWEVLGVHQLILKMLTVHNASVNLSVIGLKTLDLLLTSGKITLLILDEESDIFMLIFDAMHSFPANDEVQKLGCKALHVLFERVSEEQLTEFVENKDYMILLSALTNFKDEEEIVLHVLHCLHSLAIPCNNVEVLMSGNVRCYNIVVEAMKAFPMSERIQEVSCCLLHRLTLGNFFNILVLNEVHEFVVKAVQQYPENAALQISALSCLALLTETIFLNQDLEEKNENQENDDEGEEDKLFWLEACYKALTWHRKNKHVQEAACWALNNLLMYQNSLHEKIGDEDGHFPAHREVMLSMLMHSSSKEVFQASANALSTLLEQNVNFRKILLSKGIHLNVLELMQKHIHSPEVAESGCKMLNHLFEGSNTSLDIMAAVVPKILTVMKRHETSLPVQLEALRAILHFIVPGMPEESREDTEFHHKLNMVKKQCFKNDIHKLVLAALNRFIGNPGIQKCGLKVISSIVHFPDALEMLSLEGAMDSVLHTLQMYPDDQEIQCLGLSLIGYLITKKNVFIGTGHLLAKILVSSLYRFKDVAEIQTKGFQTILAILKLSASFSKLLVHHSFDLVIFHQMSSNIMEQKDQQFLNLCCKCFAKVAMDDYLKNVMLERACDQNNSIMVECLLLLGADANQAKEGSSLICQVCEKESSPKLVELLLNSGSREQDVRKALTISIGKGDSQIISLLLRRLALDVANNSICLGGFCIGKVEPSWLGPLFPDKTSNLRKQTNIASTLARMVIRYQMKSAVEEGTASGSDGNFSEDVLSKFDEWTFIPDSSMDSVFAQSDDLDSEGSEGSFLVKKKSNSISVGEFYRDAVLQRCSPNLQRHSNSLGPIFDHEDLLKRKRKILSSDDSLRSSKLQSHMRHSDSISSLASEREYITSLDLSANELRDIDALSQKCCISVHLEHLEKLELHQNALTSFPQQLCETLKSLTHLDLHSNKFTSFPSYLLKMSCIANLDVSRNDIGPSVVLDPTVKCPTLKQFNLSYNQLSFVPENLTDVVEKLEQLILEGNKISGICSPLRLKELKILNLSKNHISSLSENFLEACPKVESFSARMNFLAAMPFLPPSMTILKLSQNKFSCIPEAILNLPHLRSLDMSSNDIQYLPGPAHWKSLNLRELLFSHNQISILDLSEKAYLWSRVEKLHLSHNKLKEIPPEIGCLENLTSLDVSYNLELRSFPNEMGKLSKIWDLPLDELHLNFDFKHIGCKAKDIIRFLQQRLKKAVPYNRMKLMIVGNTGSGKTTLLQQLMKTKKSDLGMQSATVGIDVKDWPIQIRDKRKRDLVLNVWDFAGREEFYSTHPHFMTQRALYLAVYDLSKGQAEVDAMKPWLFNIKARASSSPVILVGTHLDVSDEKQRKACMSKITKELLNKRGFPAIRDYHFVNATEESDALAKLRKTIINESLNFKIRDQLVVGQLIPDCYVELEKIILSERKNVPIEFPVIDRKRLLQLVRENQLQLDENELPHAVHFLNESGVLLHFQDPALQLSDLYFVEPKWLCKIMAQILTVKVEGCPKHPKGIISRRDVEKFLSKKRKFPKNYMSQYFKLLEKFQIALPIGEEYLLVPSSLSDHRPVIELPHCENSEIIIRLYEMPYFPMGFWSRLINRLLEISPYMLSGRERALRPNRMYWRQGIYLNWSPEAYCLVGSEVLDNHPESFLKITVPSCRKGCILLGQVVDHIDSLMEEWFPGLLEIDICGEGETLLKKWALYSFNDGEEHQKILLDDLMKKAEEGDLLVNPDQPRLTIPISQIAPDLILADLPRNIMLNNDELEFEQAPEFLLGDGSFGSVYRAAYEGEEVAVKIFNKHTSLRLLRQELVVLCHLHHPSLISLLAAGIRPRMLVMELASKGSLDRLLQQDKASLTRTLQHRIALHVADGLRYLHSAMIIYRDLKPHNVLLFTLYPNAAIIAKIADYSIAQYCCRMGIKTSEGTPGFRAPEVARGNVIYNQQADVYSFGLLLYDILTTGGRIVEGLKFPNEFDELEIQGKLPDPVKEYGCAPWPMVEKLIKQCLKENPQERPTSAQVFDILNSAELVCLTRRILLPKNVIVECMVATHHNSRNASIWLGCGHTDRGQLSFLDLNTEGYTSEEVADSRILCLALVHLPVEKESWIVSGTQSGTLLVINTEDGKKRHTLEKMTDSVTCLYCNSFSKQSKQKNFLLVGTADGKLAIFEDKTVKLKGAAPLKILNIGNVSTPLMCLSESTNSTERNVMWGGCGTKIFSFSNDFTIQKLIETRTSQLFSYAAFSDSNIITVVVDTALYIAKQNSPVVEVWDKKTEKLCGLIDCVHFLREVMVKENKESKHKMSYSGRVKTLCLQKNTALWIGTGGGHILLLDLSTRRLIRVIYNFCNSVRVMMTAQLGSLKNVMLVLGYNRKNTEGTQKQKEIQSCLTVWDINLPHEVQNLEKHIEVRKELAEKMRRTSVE
Sequence of Leucine-rich repeat serine/threonine-protein kinase 2 (Homo sapiens) (Q5S007 whole entry): as the sequence (Q5S007 whole entry G2019S) above, with S2019G counted along it
Sequence of Tyrosine-protein kinase Yes (Homo sapiens) (P07947 2-543 limits assumed): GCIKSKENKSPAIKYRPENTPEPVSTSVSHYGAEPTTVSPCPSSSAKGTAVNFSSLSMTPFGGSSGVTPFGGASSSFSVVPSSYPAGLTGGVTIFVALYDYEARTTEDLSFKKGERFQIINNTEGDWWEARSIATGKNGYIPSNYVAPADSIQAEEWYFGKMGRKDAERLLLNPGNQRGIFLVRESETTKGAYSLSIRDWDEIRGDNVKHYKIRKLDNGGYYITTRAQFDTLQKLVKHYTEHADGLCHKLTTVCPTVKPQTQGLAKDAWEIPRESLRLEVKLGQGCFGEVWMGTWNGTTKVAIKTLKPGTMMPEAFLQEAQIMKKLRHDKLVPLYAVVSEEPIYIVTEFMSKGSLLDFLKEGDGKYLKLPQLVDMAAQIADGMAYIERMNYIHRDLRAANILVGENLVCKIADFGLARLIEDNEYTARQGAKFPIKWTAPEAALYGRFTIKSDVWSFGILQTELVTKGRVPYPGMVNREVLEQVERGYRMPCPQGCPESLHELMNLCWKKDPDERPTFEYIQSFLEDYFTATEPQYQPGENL
Sequence of Serine/threonine-protein kinase B-raf (Homo sapiens) (P15056 whole entry): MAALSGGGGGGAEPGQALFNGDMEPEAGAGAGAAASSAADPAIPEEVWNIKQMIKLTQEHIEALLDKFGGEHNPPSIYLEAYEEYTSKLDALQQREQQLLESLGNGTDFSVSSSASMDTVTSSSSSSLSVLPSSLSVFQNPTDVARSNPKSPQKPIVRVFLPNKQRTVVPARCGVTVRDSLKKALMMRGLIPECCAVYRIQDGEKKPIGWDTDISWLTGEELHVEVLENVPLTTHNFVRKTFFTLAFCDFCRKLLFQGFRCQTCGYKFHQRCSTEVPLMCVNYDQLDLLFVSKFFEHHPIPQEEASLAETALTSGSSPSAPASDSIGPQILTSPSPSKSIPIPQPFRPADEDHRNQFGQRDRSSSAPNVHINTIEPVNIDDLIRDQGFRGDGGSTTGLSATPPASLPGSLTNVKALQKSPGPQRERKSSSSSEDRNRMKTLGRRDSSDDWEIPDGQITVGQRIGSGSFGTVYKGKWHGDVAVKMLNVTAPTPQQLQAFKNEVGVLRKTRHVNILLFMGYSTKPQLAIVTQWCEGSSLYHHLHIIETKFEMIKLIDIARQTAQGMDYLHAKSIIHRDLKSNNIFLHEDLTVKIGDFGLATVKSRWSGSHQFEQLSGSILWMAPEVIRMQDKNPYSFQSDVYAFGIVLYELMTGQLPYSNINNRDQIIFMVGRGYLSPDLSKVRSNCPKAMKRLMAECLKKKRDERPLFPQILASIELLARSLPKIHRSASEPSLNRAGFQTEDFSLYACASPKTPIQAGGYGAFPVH
Sequence of Serine/threonine-protein kinase B-raf (Homo sapiens), P15056 [V600E] (P15056 whole entry V600E): as the sequence (P15056 whole entry) above, with V600E counted along it

Consider `CC(=O)NCc1cccc(C#Cc2cncnc2Nc2ccc(OCc3cccc(F)c3)c(Cl)c2)c1`, for which the inhibition (in general, the relative decrease from the control value, in per cent) in experiment [1] was 0.4%; in experiment [2], 0.55%; in experiment [3], 6.04%; in experiment [4], -1.79%; in experiment [5], 2.22%; in experiment [6] it was 1.06%. Also, the inhibition is 1.33% in [7]; 3.3% in experiment [8]; 0.73% in experiment [9]; 4.54% in experiment [10]; -4.04% in [11]; 2.92% in [12]. Further, the inhibition was found to be 0.5% in experiment [13]; 0.41% in experiment [14]; 7.51% in experiment [15]; 2.36% in experiment [16]; 7.6% in experiment [17].

As to `CCOc1ccc2c(-c3ccnc(Nc4cccc(C(F)(F)F)c4)n3)cnn2n1`, the inhibition in experiment [1] is 2.7%; in experiment [2], 0.08%; in [3], 3.08%; in [4] it was 0.89%; in experiment [5], 2.78%; in experiment [6], 3.46%. Further, the inhibition is 1.64% in experiment [7]; 3.04% in experiment [8]; 0.8% in [9]; -2.28% in experiment [10]; -1.21% in [11]; 0.16% in [12]. Besides, the inhibition in experiment [13] came to 1.01%; in experiment [14] it was 3.4%; in experiment [15] it was 6.76%; in experiment [16] it was 4.61%; in [17], 10.4%.

Turning to `[O-][S+]1CCN(Cc2ccc(-c3ccc4ncnc(Nc5ccc(OCc6cccc(F)c6)c(Cl)c5)c4c3)o2)CC1`, the inhibition in experiment [1] was 18.8%; in experiment [2], 6.03%; in experiment [3], 21.1%; in experiment [4], 0.38%; in experiment [5], 3.57%; in [6], 6.54%. The inhibition in experiment [7] is 8.02%; in [8], 5.36%; in [9], 5.17%; in experiment [10], -0.6%; in experiment [11], -3.13%; in experiment [12], 1.66%. The inhibition amounted to 1.66% in experiment [13]; 3.74% in experiment [14]; 3.96% in [15]; 6.35% in [16]; 11.4% in [17].

`Fc1ccc(-c2nn3ccccc3c2-c2ccncc2)cc1`: the inhibition was found to be 1.25% in experiment [1]; 0.18% in [2]; 5.66% in experiment [3]; 0.73% in experiment [4]; 2.32% in experiment [5]; 2.84% in experiment [6]. Also, the inhibition is 7.13% in [7]; 2.64% in [8]; 4.72% in [9]; -1.45% in [10]; -9.31% in experiment [11]; 2.69% in experiment [12]. For the same compound, the inhibition came out at 0.14% in experiment [13]; 1.66% in experiment [14]; 3.74% in [15]; 1.38% in experiment [16]; 4.57% in experiment [17].

`Nc1ncc(-c2cccc(S(N)(=O)=O)c2)c2scc(-c3ccc(F)c(Cl)c3)c12`: the inhibition came to 25.1% in experiment [1]; 11.5% in experiment [2]; 56.4% in experiment [3]; 1.28% in experiment [4]; 2.18% in experiment [5]; 6.39% in experiment [6]. The inhibition in experiment [7] is 15.3%; in experiment [8], 5.84%; in experiment [9], 10.1%; in experiment [10], -0.36%; in experiment [11] it was -4.88%; in [12], 1.66%. Moreover, the inhibition in experiment [13] turned out to be 2.08%; in experiment [14], 10.2%; in [15], 45.8%; in [16] it was 11.7%; in experiment [17] it was 51.2%.

As to `CCn1c(-c2nonc2N)nc2c(C#CC(C)(C)O)ncc(OC3CCNCC3)c21`, the inhibition in experiment [1] was 2.44%; in [2], 1.38%; in experiment [3], 5.89%; in [4] it was 0.49%; in [5], 1.77%; in experiment [6], 3.57%. Moreover, the inhibition in experiment [7] is 6.35%; in [8], 4.12%; in experiment [9], 3.02%; in [10] it was 8.75%; in [11], 1.95%; in experiment [12], 2.02%. Also, the inhibition in experiment [13] amounted to 1.93%; in experiment [14], 0.26%; in [15], 6.79%; in experiment [16] it was 3.92%; in [17] it was 12%.

Turning to `COc1cc2ncn(-c3cc(OCc4ccccc4C(F)(F)F)c(C(=O)N(C)C)s3)c2cc1OC`, the inhibition in [1] was 2%; in experiment [2], 0.64%; in experiment [3] it was 6.88%; in experiment [4], 1.79%; in [5], 1.15%; in experiment [6], -0.22%. In addition, the inhibition in experiment [7] was 1.2%; in experiment [8], -0.77%; in experiment [9], 2.51%; in [10], 0.38%; in experiment [11] it was -3.66%; in [12] it was 2.2%. In addition, the inhibition in experiment [13] is -0.25%; in experiment [14], 2.7%; in experiment [15], 15.2%; in [16], 1.6%; in [17] it was 16.7%.
